# Assay results as given in PubChem BioAssay (EPA / NIEHS).
# Several values for one entry are separate records, joined by “and”; a condition that tells them apart may be missing. Equal entries are not always repeated. Some compounds were tested as several samples or in several runs, with calls that do not always agree. Activity calls are given as the source filed them. How the source made its calls, unless noted: active means hit-call score of the fitted dose curve at least 0.9, where 1 is the maximum; inactive means score below 0.9.
# Tested on: DIO2 (gene 1734)
# Test: CCTE_GLTED_hDIO2: CCTE's human Deiodinase 2 (DIO2) Inhibition Assay, Great Lakes Toxicology and Ecology Division (GLTED) Lab (AID 2284050; active means hit-call score of the fitted dose curve at least 0.9, where 1 is the maximum)
# Summary of the method: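 Inhibition is judged by reduced iodide release: uninhibited human DIO2 frees iodide from substrate over 3 h, measured afterward by Sandell-Kolthoff colorimetry. Iodinated chemicals or nitrite, iron and thiocyanate may interfere.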
row,Structure (SMILES),AC50
1,CCCCCCCCCC[N+](C)(C)CCCCCCCCCC,62.7 µM (active)
2,O=C(O)C(F)(F)C(F)(F)C(F)(F)C(F)(F)C(F)(F)C(F)(F)C(F)(F)C(F)(F)C(F)(F)F,100 µM (active) and 71.6 µM (active)
3,CCCCCCCCCc1ccc(O)cc1,136 µM (active)
4,CC#Cc1cc(C)nc(Nc2ccccc2)n1,22.2 µM (active)
5,Clc1ccc(C(Cl)(Cl)Cl)cc1,61.7 µM (active)
6,O=C(O)C(F)(F)C(F)(F)C(F)(F)C(F)(F)C(F)(F)C(F)(F)C(F)(F)C(F)(F)F,46.1 µM (active)
7,Oc1ccc(C(c2ccc(O)cc2)(C(F)(F)F)C(F)(F)F)cc1,128 µM (active)

# Tested on: not listed separately
# Test: CCTE_Shafer_MEA_dev_spike_duration_mean: CCTE's Neural Network Formation Assay for Mean Spike Duration, Shafer Lab (AID 2284051);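 further: mean network spike duration pooled as area under curve over DIV 5 to 12 recordings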;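 on AC50: potency for a decrease in mean network spike duration versus DMSO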
# Summary of the method: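 With DMSO as baseline, loss of mean network spike duration was scored from extracellular recordings of rat cortical neurons on MEA plates. Exposure spanned plating to DIV 12; the four recording days were collapsed into one AUC value.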
Structure (SMILES),AC50,outcome
Clc1ccc(C(c2ccccc2Cl)C(Cl)(Cl)Cl)cc1 (stereo not drawn),2.76 µM (active),–
CO/C=C(/C(=O)OC)c1ccccc1COc1cccc(C(F)(F)F)n1,212 nM (active) and 454 nM (active),–
O=C(O)C(F)(F)C(F)(F)C(F)(F)C(F)(F)C(F)(F)F,–,inactive
CCC(C)(c1ccc(O)cc1)c1ccc(O)cc1,10 µM (active),–
CCOP(=S)(OCC)SCSC(C)(C)C,13.9 µM (active) and 21.9 µM (active),–
c1cc2ccc3cccc4ccc(c1)c2c34,–,inactive
O=S(=O)(O)C(F)(F)C(F)(F)C(F)(F)C(F)(F)C(F)(F)C(F)(F)F,–,inactive
ClC1=C(Cl)[C@]2(Cl)[C@@H]3[C@@H](Cl)[C@H]4O[C@H]4[C@@H]3C1(Cl)C2(Cl)Cl,25.9 µM (active),–
C=CC(N)=O,–,inactive
COc1ccc(O)c(C(C)(C)C)c1,–,inactive
O=C(O)C(F)(F)C(F)(F)C(F)(F)C(F)(F)C(F)(F)C(F)(F)C(F)(F)C(F)(F)F,–,inactive
ClC1=C(Cl)[C@]2(Cl)[C@@H]3[C@H]4C[C@H]([C@@H]5O[C@H]45)[C@@H]3[C@@]1(Cl)C2(Cl)Cl,–,inactive
Oc1ccc(C(c2ccc(O)cc2)(C(F)(F)F)C(F)(F)F)cc1,9.95 µM (active),inactive
ClC1=C(Cl)[C@]2(Cl)[C@@H]3[C@@H]4C[C@@H]([C@H]5O[C@@H]45)[C@@H]3[C@@]1(Cl)C2(Cl)Cl,23.9 µM (active),–
NS(=O)(=O)C(F)(F)C(F)(F)C(F)(F)C(F)(F)C(F)(F)C(F)(F)C(F)(F)C(F)(F)F,23.3 µM (active),inactive
O=S(=O)(O)C(F)(F)C(F)(F)C(F)(F)C(F)(F)F,50 µM (active),inactive
ClC(Cl)=C(c1ccc(Cl)cc1)c1ccc(Cl)cc1,3.8 µM (active),–

# Tested on: not listed separately
# Test: CCTE_Shafer_MEA_dev_network_spike_duration_std: CCTE's Neural Network Formation Assay for Standard Deviation of Network Spike Duration, Shafer Lab (AID 2284052);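 further: area under curve of spike duration SD across recording days 5 to 12; hits are decreases in network spike duration SD versus DMSO vehicle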
# Summary of the method: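 Developing networks of rat cortical neurons were exposed over twelve days in vitro on 48-well MEA plates. Trapezoidal AUC of recordings (DIV 5–12) was analysed for signal loss relative to DMSO vehicle.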
Structure (SMILES),outcome,AC50
Clc1ccc(C(c2ccccc2Cl)C(Cl)(Cl)Cl)cc1 (stereo not drawn),inactive,–
CO/C=C(/C(=O)OC)c1ccccc1COc1cccc(C(F)(F)F)n1,–,246 nM (active) and 245 nM (active)
O=C(O)C(F)(F)C(F)(F)C(F)(F)C(F)(F)C(F)(F)F,inactive,–
CCC(C)(c1ccc(O)cc1)c1ccc(O)cc1,inactive,–
CCOP(=S)(OCC)SCSC(C)(C)C,inactive,16.2 µM (active)
c1cc2ccc3cccc4ccc(c1)c2c34,inactive,–
O=S(=O)(O)C(F)(F)C(F)(F)C(F)(F)C(F)(F)C(F)(F)C(F)(F)F,inactive,–
ClC1=C(Cl)[C@]2(Cl)[C@@H]3[C@@H](Cl)[C@H]4O[C@H]4[C@@H]3C1(Cl)C2(Cl)Cl,inactive,–
C=CC(N)=O,inactive,–
COc1ccc(O)c(C(C)(C)C)c1,inactive,–
O=C(O)C(F)(F)C(F)(F)C(F)(F)C(F)(F)C(F)(F)C(F)(F)C(F)(F)C(F)(F)F,inactive,–
ClC1=C(Cl)[C@]2(Cl)[C@@H]3[C@H]4C[C@H]([C@@H]5O[C@H]45)[C@@H]3[C@@]1(Cl)C2(Cl)Cl,inactive,–
Oc1ccc(C(c2ccc(O)cc2)(C(F)(F)F)C(F)(F)F)cc1,inactive,–
ClC1=C(Cl)[C@]2(Cl)[C@@H]3[C@@H]4C[C@@H]([C@H]5O[C@@H]45)[C@@H]3[C@@]1(Cl)C2(Cl)Cl,–,3.38 µM (active)
NS(=O)(=O)C(F)(F)C(F)(F)C(F)(F)C(F)(F)C(F)(F)C(F)(F)C(F)(F)C(F)(F)F,inactive,–
O=S(=O)(O)C(F)(F)C(F)(F)C(F)(F)C(F)(F)F,inactive,–

# Tested on: not listed separately
# Test: CCTE_Shafer_MEA_dev_per_network_spike_spike_number_mean: CCTE's Neural Network Formation Assay for Mean Number of Spikes in a Network Spike, Shafer Lab (AID 2284053);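 on AC50: fitted as decrease in spikes per network spike relative to DMSO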
# Summary of the method: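 First, rat cortical cells (1.5 x 10^5/well) were seeded onto MEA wells; second, dosing began at plating and was refreshed on DIV 5 and 9; finally, network-spike spike counts across DIV 5–12 were summarized as AUC.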
Structure (SMILES),AC50,outcome
Clc1ccc(C(c2ccccc2Cl)C(Cl)(Cl)Cl)cc1 (stereo not drawn),0.215 µM (active),–
CO/C=C(/C(=O)OC)c1ccccc1COc1cccc(C(F)(F)F)n1,218 nM (active) and 739 nM (active),–
O=C(O)C(F)(F)C(F)(F)C(F)(F)C(F)(F)C(F)(F)F,–,inactive
CCC(C)(c1ccc(O)cc1)c1ccc(O)cc1,–,inactive
CCOP(=S)(OCC)SCSC(C)(C)C,23.4 µM (active) and 17.1 µM (active),–
c1cc2ccc3cccc4ccc(c1)c2c34,–,inactive
O=S(=O)(O)C(F)(F)C(F)(F)C(F)(F)C(F)(F)C(F)(F)C(F)(F)F,–,inactive
ClC1=C(Cl)[C@]2(Cl)[C@@H]3[C@@H](Cl)[C@H]4O[C@H]4[C@@H]3C1(Cl)C2(Cl)Cl,27.1 µM (active),–
C=CC(N)=O,–,inactive
COc1ccc(O)c(C(C)(C)C)c1,–,inactive
O=C(O)C(F)(F)C(F)(F)C(F)(F)C(F)(F)C(F)(F)C(F)(F)C(F)(F)C(F)(F)F,–,inactive
ClC1=C(Cl)[C@]2(Cl)[C@@H]3[C@H]4C[C@H]([C@@H]5O[C@H]45)[C@@H]3[C@@]1(Cl)C2(Cl)Cl,–,inactive
Oc1ccc(C(c2ccc(O)cc2)(C(F)(F)F)C(F)(F)F)cc1,–,inactive
ClC1=C(Cl)[C@]2(Cl)[C@@H]3[C@@H]4C[C@@H]([C@H]5O[C@@H]45)[C@@H]3[C@@]1(Cl)C2(Cl)Cl,–,inactive
NS(=O)(=O)C(F)(F)C(F)(F)C(F)(F)C(F)(F)C(F)(F)C(F)(F)C(F)(F)C(F)(F)F,15 µM (active),inactive
O=S(=O)(O)C(F)(F)C(F)(F)C(F)(F)C(F)(F)F,14.2 µM (active),inactive
ClC(Cl)=C(c1ccc(Cl)cc1)c1ccc(Cl)cc1,3.63 µM (active),–
